Results reported in the supplement of paper PMC3334620.
In all, about 33,000 sequences were measured (“E-score (-0.5 to 0.5)”: median about -0.016, highest 2% from about 0.32 on). For the sample, the highest values were picked, then their nearest neighbours and some sequences at random.

Each sequence was assayed against T1, Stp1 (UniProt B3LFK1) (assay: PBM E-score (8-mer binding enrichment) (E-score (-0.5 to 0.5)); higher = stronger / more preferred TF binding). Settings: protein concentration: 200 nM; construct: GST-full length.
T1 sequence: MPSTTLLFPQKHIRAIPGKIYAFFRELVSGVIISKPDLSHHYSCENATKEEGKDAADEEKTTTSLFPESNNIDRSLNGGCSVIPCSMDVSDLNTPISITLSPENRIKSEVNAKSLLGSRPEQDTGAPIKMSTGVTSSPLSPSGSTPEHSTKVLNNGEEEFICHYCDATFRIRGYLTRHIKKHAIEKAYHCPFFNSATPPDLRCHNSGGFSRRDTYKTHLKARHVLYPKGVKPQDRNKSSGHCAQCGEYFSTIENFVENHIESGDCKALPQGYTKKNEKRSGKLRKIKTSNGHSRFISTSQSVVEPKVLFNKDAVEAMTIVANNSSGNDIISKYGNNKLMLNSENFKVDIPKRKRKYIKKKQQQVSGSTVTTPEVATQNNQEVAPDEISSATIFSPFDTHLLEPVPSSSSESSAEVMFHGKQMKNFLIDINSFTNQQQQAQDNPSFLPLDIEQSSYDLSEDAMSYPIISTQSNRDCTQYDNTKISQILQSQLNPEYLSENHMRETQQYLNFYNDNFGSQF
Experimental: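 Universal 'all 10-mer' protein binding microarrays (Agilent AMADID 015681) probed with GST-tagged S. cerevisiae TFs (full-length or DBD) made by in vitro transcription/translation (PURExpress), about 100-200 nM. Bound TF was detected with fluorescent anti-GST. Each ungapped 8-mer (which stands for itself and its reverse complement) is scored by the PBM enrichment score (E-score), a modified Wilcoxon-Mann-Whitney statistic from -0.5 to +0.5, computed with the Universal PBM Analysis Suite. Scale: above 0.35 generally sequence-specific binding.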

Sequence	PBM E-score
AATGCACT	0.109
TAGCGCTA	-0.0704
ACGTAGTA	0.103
TGGCTCAA	0.00085
CACGCCGG	-0.0191
ATATCGCC	0.322
CTCGACGA	-0.13
CTCGAAAC	0.113
CGCGAGGC	0.421
CATCTCAG	-0.0765
GCGGCGCC	0.484
AGGGCCGC	0.168
ACCCTTTC	-0.15
ACAGGGCA	0.244
TAGCACCA	-0.0587
CTCGCGGA	-0.0275
AATAACTG	0.0806
CGCGCCCA	0.213
AGATAGTA	0.0718
AGCCGTAA	0.31
GGGAGCTA	-0.235
CCAATAGG	0.0256
CAAGAGTC	-0.177
AGTGGGGC	-0.231
GTCGCCGA	0.0933
CTTGATCC	0.0811

Sequence	PBM E-score
CCGTGGCA	0.357
AATATACG	0.017
ACGCCTTC	0.204
CCGTTCCA	0.243
GCCGTTCC	0.432
ACGTGCCC	0.18
CACGCACG	0.203
AACCCGCA	-0.00015
ACATTCAC	-0.0143
CCACACGC	0.158
GAGGACAA	-0.101
CGAGGAGA	-0.162
CTGCCGAA	0.127
GGAGTCAC	-0.236
AGGCGACG	0.209
AGCGAGGC	0.197
AGGTGAGA	-0.0297
AAAGTCGA	-0.15
CACGGCCC	0.337
CCAAGCCC	-0.241
ACGGGGCG	0.366
GACACTCC	0.0152
CGGCATGA	0.346
GGGGCGCA	0.126
AGCCGCAG	0.258
GCCGCCCC	0.378

Sequence	PBM E-score
AACGGCTT	0.366
ACGCGGCA	0.479
AACTGCCT	0.0172
CGGCTCCC	0.187
ACGCGCGG	0.316
ACCGCGCA	0.0261
ACGGCTTA	0.375
CCAGAGAG	-0.245
AGCCACTC	0.0834
ACGCGTGC	0.191
CTGCCGGA	0.02
GCACTAAC	0.042
AACGAGAA	0.00842
AAAAACGA	0.128
AAGCGGTC	-0.149
ACAAGCGT	-0.135
ATGGTGCC	0.372
CAGGGCAA	0.0617
ATTCTCAC	0.0144
CAGATTGC	0.057
GTCGCAAA	0.155
AGTCTCCC	-0.272
CAAACGCC	0.258
AGTGGCAC	0.209
CCTAATCA	-0.0333
GAACGCCA	0.0737

Sequence	PBM E-score
AGTGCAGG	-0.0709
AGGGCAAT	0.156
CTAAACGA	0.0761
GAGGCGGC	0.374
CGGGCGCC	0.269
ACCGGCGA	0.134
CACCACGA	-0.0238
AGTGAACC	0.00324
CGCGCGCG	0.405
GCCGCAGA	0.372
AGGCGATC	0.128
AGGTAGCG	-0.105
ATGGCGCA	0.0846
AAGCAGGG	-0.156
CGGCGTCC	0.376
CACGCGGC	0.459
GTGCCTAA	0.184
ACCGAAAT	0.0238
CGGCGACG	0.349
GAGCGGCC	0.156
CTAACAGC	0.0206
CACGTGGC	0.213
AACAAATT	0.232
AGCGCCGC	0.481
AATGCCAC	0.293
CAGAGCCC	-0.0943

Sequence	PBM E-score
CCGCCGAG	0.083
ATAATGCG	-0.0164
AGAACGGG	-0.129
CGGTGCAG	-0.0834
TACGGCCA	0.214
CGGAGGAA	-0.229
CAGTAGAG	-0.155
TGCGGCAA	0.412
ACGCGGAT	0.236
GCCGTACC	0.46
TAGCCGCA	0.348
AAATGTCC	-0.229
CGCCTTGC	0.35
AGGCTCCA	-0.0273
CGGCACAC	0.381
AGAGGCGA	0.135
ACGCCTCT	0.0123
CGGCACCC	0.338
ACGCGCCA	0.0175
CGTATAAA	0.319
ACGGTGCC	0.396
CACGGCTA	0.415
ACAGCAGT	-0.0354
CGCCCTGA	0.0616
CAATAAAG	0.217
CCACGCCA	0.0283

Sequence	PBM E-score
AACCTCTA	-0.104
CTTCAAGC	0.0107
CGCGGCTA	0.397
CAATGCCA	0.0614
AAGCGCGG	0.171
CTGAGCGC	0.0168
CACAAGCA	-0.0847
ACAATCAT	-0.00872
CAAAAGCC	0.121
TGGCGCAA	0.298
ACGCACCG	0.0649
GCTCAACA	0.00726
CAAAACGG	0.308
AGCCTGCG	-0.245
GGCGCGAC	0.36
CCAAGGCC	0.171
GGCATCGA	0.327
CTGGGGAC	-0.392
ATGATGCC	0.337
CCCGTACC	0.191
AGGGCAAA	0.0608
ACGTGCCG	0.39
ACCAGAGC	-0.0074
ACAAGGGC	-0.0113
CGATGCCG	0.415
AGGCGGAA	0.0802

Sequence	PBM E-score
CAGACGGA	0.0941
AGCCAGGC	-0.101
CCTTTTTC	0.104
CTTCTAAA	0.168
CCGCGCAG	0.221
CAGCCTTC	-0.091
AAAGGATT	-0.109
ATGAGGCC	0.0892
ACCGTTCC	0.15
CGCCAACG	0.0633
AGCCGTAC	0.432
CGCAAAAG	0.0708
CCGGCGCG	0.298
ACCGCGCG	0.209
AATGGCAC	0.275
GGGCACTA	0.23
GTATATTA	0.159
CGCCACAC	0.324
AGGCGCCA	0.353
AACGGCTC	0.407
